From PubChem BioAssay
CF NFkB block: cystic fibrosis NF-kB activation inhibition | 360,000 compounds, 0.86% hits | inhibition, % at 5 µM | AID 588850 | KKLEB NF-kB-GFP reporter, PAF-induced, GFP fluorescence overnight;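 active = at least 50% inhibition at 5 µM, scaled per plate between neutral and stimulator controls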;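 note: PAF is a Pseudomonas aeruginosa culture filtrate used as stimulus; plate controls were PAF-stimulated DMSO wells for no effect and unstimulated DMSO wells for full effect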
LGR2 antag: inhibitors of bursicon-induced Drosophila LGR2 receptor cAMP signaling | inhibition, % at 9.99 µM | HEK293 LGR2, CRE-luciferase, bursicon-stimulated, 4 h | 380,000 compounds, 0.35% hits | AID 720647;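 active = drop in luminescence signal, shown as inhibition above about 50% in the replicate tests, limit read from the data, passing the limit was not always enough; inconclusive = probably only some replicates passing the limit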;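 note: agonist challenge used bursicon conditioned medium at about half maximal strength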
KKLEB cytotox: counter-screen for CF NF-kB inhibitors: cytotoxicity; activity change (cytotoxicity), % at 5 µM; KKLEB CF airway cells viability, ATPlite luminescence, overnight; stronger effect = lower value; cells stimulated with P. aeruginosa culture filtrate; 360,000 compounds, 0.36% hits;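 active = corrected activity change at or below -50% at 5 µM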
iPSC survival up: enhancers of human iPSC single-cell survival; hiPSC single-cell survival, ATPlite luminescence; 100% = ROCK inhibitor wells, 0% = DMSO; 360,000 compounds, 0.044% hits; survival enhancement, % at 20 µM; in the data active = survival enhancement above about 18%;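 note: cells exposed to compounds for 16 hours before the ATP read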
TWEAK-Fn14 inh: TWEAK-Fn14 signaling inhibition; TWEAK-stimulated Fn14 reporter cells, luciferase luminescence, 8 h; inhibition, % at 10 µM; 360,000 compounds, 2% hits; AID 1159606; in the data active = inhibition above about 50%
HIF-2a inh: inhibitors of HIF-2a; 786-0 RCC cells HIF-2a reporter, luciferase luminescence, overnight; inhibition, % at 18.8 µM; AID 624352; 360,000 compounds, 0.72% hits;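 active = inhibition of the luminescence signal of 40% or more relative to plate controls, in a single-dose primary screen at 18.75 µM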
The depositor's hits bear a star; ? = inconclusive; nt = not tested or not shown. Hits are enriched below; roughly 2.3% of the tested compounds scored in any of these assays.

SMILES | CF NFkB block | LGR2 antag | KKLEB cytotox | iPSC survival up | TWEAK-Fn14 inh | HIF-2a inh
CO[C@@H]1CC[C@H]2CCOc3ccc(C#N)cc3C(=O)N(C)C[C@H](C)C(=O)N(C)C[C@@H]1O2 | nt | 17 | nt | nt | nt | nt
Cc1ccc(NC2=CC(=O)C(=O)c3ccccc32)c(C)c1 | 77* | 37 | -4 | 0 | 75* | -37
COc1ccc(C(C(=O)NC2CCCCC2)N(C(=O)c2cccs2)c2ccc3c(c2)OCO3)cc1 (configuration not stated) | 47 | nt | -70* | -1 | 4 | -7
COc1cccc(S(=O)(=O)Nc2ccc3c(c2)[C@@H]2C[C@H](CC(=O)N[C@@H](C)c4ccccc4)O[C@@H](CO)[C@@H]2O3)c1 | nt | -20 | nt | nt | nt | nt
C/C=C/c1ccc2c(c1)O[C@H](CN(C)C(=O)c1ccncc1)[C@H](C)CN([C@@H](C)CO)S2(=O)=O | nt | 10 | nt | nt | nt | nt
OC(COCC(F)(F)C(F)(F)C(F)(F)C(F)F)Cn1c2ccc(Cl)cc2c2cc(Cl)ccc21 (configuration not stated) | 46 | nt | -17 | -1 | 64* | -7
CO[C@@H]1CN(C)C(=O)c2cc(NC(=O)C3CC3)ccc2OC[C@H](C)N(Cc2cncnc2)C[C@H]1C | nt | -10 | nt | nt | nt | nt
COc1ccc(-c2cnc3c(c2)C(=O)N([C@H](C)CO)C[C@H](C)[C@@H](CN(C)C)O3)cc1 | nt | 7 | nt | nt | nt | nt
CSc1ccc(/C=N/NC(=O)c2sccc2C)cc1 | -5 | nt | -3 | -3 | 55* | -138
COc1ccc2cc3cc(C(=O)NCCN4CCc5ccccc5C4)sc3nc2c1 | -6 | -13 | -13 | 6 | -38 | -91
CC1(C)Cc2c(sc(NC(=O)COc3ccc(Cl)cc3)c2C#N)C(C)(C)N1 | 9 | nt | -2 | 0 | 101* | -3
COc1ccc(N(C(=O)c2ccco2)C(C(=O)NC2CCCCC2)c2cccs2)cc1OC (configuration not stated) | 0 | nt | -9 | 1 | 77* | 13
Clc1ccc2nc(-c3ccccc3)cn2c1 | -18 | 34 | -12 | -1 | 61* | -47
O=C(NCC[C@@H]1CC[C@@H](NS(=O)(=O)c2cccc(F)c2)[C@@H](CO)O1)c1cnccn1 | nt | 3 | nt | nt | nt | nt
FC(F)(F)c1ccc(-c2nc3ccccc3s2)cc1 | -16 | -86 | 5 | -1 | 23 | -130
COc1ccc2cc(C(N)=O)/c(=N\NC(=O)c3ccccc3)oc2c1 | -31 | ? | -6 | 0 | 89* | -42
C[C@H](CO)N1C[C@H](C)[C@H](CN(C)C(=O)Nc2ccc(F)cc2)Oc2ccc(NS(C)(=O)=O)cc2CC1=O | nt | 15 | nt | nt | nt | nt
CCCNC(=O)[C@@H]1[C@@H](CO)[C@@H]2Cn3c(ccc(-c4cncnc4)c3=O)[C@H]1N2C(=O)Nc1ccccc1 | nt | 10 | nt | nt | nt | nt
O=C(CCl)NC(Cc1ccccc1)c1ccccc1 (configuration not stated) | 13 | 15 | -19 | -3 | 53* | 27
Oc1c(CN2CCN(c3ccccn3)CC2)cc(Cl)c2cccnc12 | 11 | nt | 1 | -4 | 107* | 25
O=C1C(N2CCOCC2)=C(n2nnc3ccccc32)C(=O)c2ccccc21 | 86* | nt | -22 | -7 | 45 | 27
Cc1ccc(C)n1-n1c(C)nc2sc(-c3ccccc3)cc2c1=O | 6 | nt | -10 | 0 | 69* | -125
CCCNC(=O)N1C[C@@H](C)[C@@H](OC)CN(C)C(=O)c2ccc(NS(C)(=O)=O)cc2OC[C@H]1C | nt | 11 | nt | nt | nt | nt
c1ccc2c(c1)-c1cccc3cncc-2c13 | -113 | -16 | -14 | -3 | -16 | -5
C[C@H](O)C#Cc1cnc2c(c1)C(=O)N([C@@H](C)CO)C[C@H](C)[C@H](CN(C)C(=O)Cc1ccccn1)O2 | nt | -7 | nt | nt | nt | nt
SMILES | CF NFkB block | LGR2 antag | KKLEB cytotox | iPSC survival up | TWEAK-Fn14 inh | HIF-2a inh
Nc1ccc(-c2nc3ccc(N)cc3o2)cc1 | -5 | -18 | -21 | -4 | 22 | -65
C[C@H]1CN([C@@H](C)CO)C(=O)Cc2cc(NC(=O)c3ccncc3)ccc2O[C@@H]1CN(C)Cc1ccc2c(c1)OCO2 | nt | -1 | nt | nt | nt | nt
COc1ccccc1C(=O)NCc1ccc(-c2nc3ccccc3s2)cc1 | 8 | -6 | -10 | 2 | 76* | 22
COc1cccc(CNc2nc3cc(-c4ccc(OC)c(OC)c4)sc3c(=O)n2C)c1 | 16 | 3 | -9 | -1 | 54* | -16
O=[N+]([O-])c1ccc(SNc2ccccc2)c([N+](=O)[O-])c1 | -2 | -3 | 3 | -3 | -18 | 12
CN(C)C(=O)C[C@@H]1CC[C@@H]2[C@H](COc3ccc(NC(=O)C4CCC4)cc3C(=O)N2C)O1 | nt | -1 | nt | nt | nt | nt
COc1ccccc1NS(=O)(=O)c1cc(NC(=O)c2ccc(Cl)nc2)ccc1Cl | -14 | 38 | 15 | 0 | 102* | 20
CC(C)=CCCC(C)N(C=O)C(C)CCC=C(C)C (configuration not stated) | -1 | nt | 2 | -1 | 53* | -2
Cc1cccnc1NC(=O)Nc1cccc2ccccc12 | -14 | nt | 5 | 3 | 56* | -26
Clc1ccc(-c2nc(-c3ccccn3)no2)cc1Cl | -16 | nt | -25 | -3 | 80* | -50
Cc1nc(NCCN2CCOCC2)c2oc3ccccc3c2n1 | 8 | nt | 2 | 0 | 18 | 10
CC(C)c1ccc(OCc2ccc(C(=O)N(C)C)o2)cc1 | -10 | -94 | -1 | 0 | -21 | -254
O=c1cc(Nc2ccc3c(c2)OCCO3)[nH]c(=O)n1-c1ccc(Cl)cc1 | 4 | 14 | -12 | 3 | 72* | 4
O=C(O)c1cccc(NC(=O)C2CCCO2)c1 (configuration not stated) | -8 | nt | -2 | -1 | 17 | 27
COc1ccc(S(=O)(=O)N(C)C[C@H]2Oc3ccc(NC(=O)CCCCCC(=O)Nc4ccccc4N)cc3CC(=O)N([C@H](C)CO)C[C@H]2C)cc1 | nt | 6 | nt | nt | nt | nt
CCCc1cc(-c2[nH]ncc2-c2ccc(C(=O)OCC)o2)c(O)cc1O | 37 | 7 | 10 | 4 | 59* | -11
O=C(c1ccccn1)N1CC(=O)N2[C@@H](CO)[C@@H](c3ccc(C#CCc4ccccc4)cc3)[C@@H]2C1 | nt | 7 | nt | nt | nt | nt
Cc1csc(NC(=O)CSc2nnc(-c3ccco3)n2C)n1 | 3 | nt | -1 | 15 | 86* | 7
CSc1nc2ccc(NC(=O)C3=NNC(=O)CC3)cc2s1 | 6 | -39 | 8 | -1 | -9 | -69
Cc1ccc2nc(NC(=O)c3ccc(OCC4CCCO4)cc3)sc2c1 (configuration not stated) | -18 | 5 | 1 | -2 | 90* | -170
CC1C(=O)N(Cc2cn(CCC3OCCCO3)nn2)CCS(=O)(=O)N1Cc1ccc(-c2ccc(Cl)c(Cl)c2)cc1 (configuration not stated) | 22 | 35 | -14 | 2 | 71* | -33
COc1cccc(/C=C2\SC(=S)N(CCCC(=O)NC3=NCCS3)C2=O)c1 | -14 | -3 | -2 | 0 | 28 | 87*
Cc1ccc(/C(N)=N/OC(=O)c2ccc(C)cc2Cl)cc1 | -7 | 59* | -64* | -4 | 85* | -65
